This note sets out measurements from PubChem BioAssay (Tox21).

Experiment [1] addresses Progesterone receptor (Homo sapiens) (UniProt P06401). Briefly: qHTS assay to identify small molecule agonists of the progesterone receptor (PR) signaling pathway (AID 1346784; calls by dose curve; further: nearly all actives have a fitted effect of over 30% in size). Summed up:
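Reporter assay, GripTite PR-UAS-bla HEK 293T cells: 16 hr exposure to DMSO-dissolved compounds at 37C, 5% CO2, in steroid-depleted (2% charcoal-stripped FBS) medium; beta-lactamase measured by FRET fluorescence.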

For experiment [2] the target is unchanged. In words: qHTS assay to identify small molecule antagonists of the progesterone receptor (PR) signaling pathway (AID 1346795; active means well fitted inhibition curve with a large enough effect in the signal ratio in the repeat runs, not every such curve was filed as active; the % refers to the signal ratio; further: potency means the concentration at half of the fitted maximal effect). Summed up: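 Stimulus R5020 at 1 nM final; cells HEK293T PR-UAS-bla; medium with 2% charcoal-stripped FBS; compound exposure 16 hr at 37C, 5% CO2; detection by FRET beta-lactamase substrate, 2 hr, room temperature.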
(Quantitative high-throughput screening tests each substance at several concentrations.)

Experiment [3] can be described thus: qHTS assay to identify small molecule antagonists of the progesterone receptor (PR) signaling pathway - cell viability counter screen (AID 1346798). Further: series mostly up to about 92 µM; nearly all actives have a fitted effect of over 50% in size. The gist of the method: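 In the same plates used for the beta-lactamase readout, cell viability of compound- and R5020-treated PR-UAS-bla HEK293T cells (16 hr, 37C) was assessed by CellTiter-Glo luminescence.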

A short description of experiment [4]: qHTS assay to identify small molecule agonists of the progesterone receptor (PR) signaling pathway - cell viability counter screen (AID 1346799; calls by dose curve; further: nearly all actives have a fitted effect of over 45% in size). The gist of the method: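 Multiplexed viability read: CellTiter-Glo luminescence, 30 min RT, following LiveBLAzer FRET measurement on PR-UAS-bla HEK293T cells exposed to compounds 16 hr.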
Experiment [5] can be described thus: qHTS assay to identify small molecule agonists of the TGF-beta/Smad signaling pathway - cell viability counter screen (AID 1346829). Further: top concentration of the series differs between compounds; nearly all actives have a fitted effect of over 45% in size. The gist of the method:
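Luminescence from CellTiter-Glo, read after a 30 min room-temperature incubation, gives cell viability of SBE-bla HEK 293T cells treated 5 hr with compounds at 37 C.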

Experiment [6] in a line: qHTS assay to identify small molecule agonists of the TGF-beta/Smad signaling pathway (AID 1346859; active means well fitted activation curve with a large enough effect in the signal ratio in the repeat runs, not every such curve was filed as active; the % refers to the signal ratio; further: series mostly up to about 77 µM). Summed up:
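Screening used HEK 293T SBE-bla cells at 4,000/well. Test agents: 5 hr, 37 C. Detection: FRET substrate, 2 hr RT, then excitation 405 nm with emissions at 460 and 530 nm.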

Experiment [7] concerns the target Thyrotropin-releasing hormone receptor (Homo sapiens) (UniProt P34981). Briefly: qHTS assay to identify small molecule antagonists of the thyrotropin-releasing hormone receptor (TRHR) signaling pathway (AID 1346877; active means well fitted inhibition curve with a large enough effect in the repeat runs, not every such curve was filed as active; further: series mostly up to about 51 µM). Summed up:
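In this cell-based calcium flux format, HEK293 cells expressing TRHR received test compound for 5 min before the agonist TRH (1 nM final). Dye loading lasted 2 h at 37 °C.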

Experiment [8] shares this target. Briefly: qHTS assay to identify small molecule agonists of the thyrotropin-releasing hormone receptor (TRHR) signaling pathway (AID 1346891; calls by dose curve; further: series mostly up to about 58 µM). The gist of the method:
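Readout was intracellular calcium fluorescence in TRHR-Hek293 cells. Cells were incubated 18 h, dye-loaded 2 h at 37 °C, and treated with compound in agonist mode.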

Experiment [9] is described as follows: Human pregnane X receptor (PXR) small molecule agonists, qHTS cell viability counter screen (AID 1346977). Further: nearly all actives have a fitted effect of over 50% in size. Further: potency means the concentration at half of the fitted maximal effect. Summed up:
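In each well, the PXR reporter HepG2 line was checked for viability: CellTiter-Fluor reagent added 23hr post-dosing, fluorescence read after 1hr incubation at 37C.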

Experiment [10] in a line: Caspase-3/7 induction in CHO-K1 cells by small molecules, qHTS assay (AID 1346980). Further: nearly all actives have a fitted effect of over 15% in size. The gist of the method: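 Wild-type cells were seeded at 1,500 per well and settled 5 hr at 37 C, 5% CO2, then exposed to DMSO-dissolved compounds for 17 hr. Caspase-Glo 3/7 reagent was added, and luminescence was read after 30min at room temperature.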
A short description of experiment [11]: Caspase-3/7 induction in HepG2 cells by small molecules, qHTS cell viability counter screen (AID 1346981). Further: nearly all actives have a fitted effect of over 30% in size. Further: potency means the concentration at half of the fitted maximal effect. On activity change, negative = cytotoxicity: series mostly up to about 92 µM. The gist of the method:
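Counter screen for cytotoxicity: HepG2 exposed 16 hr to compounds, then CellTiter-Fluor viability signal (fluorescence, 1 hr reagent incubation).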

The target of experiment [12] is Nuclear receptor subfamily 1 group I member 2 (Homo sapiens) (UniProt O75469). Briefly: Human pregnane X receptor (PXR) small molecule agonists, qHTS assay (AID 1346982). Further: nearly all actives have a fitted effect of over 35% in size. The gist of the method: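 Luminescence (ONE-Glo, 30 min RT) after 24 hr compound exposure of PXR-Luc HepG2 cells; cells rested 5 hr post-plating in 5% charcoal-stripped FBS medium.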
A short description of experiment [13]: Caspase-3/7 induction in CHO-K1 cells by small molecules, qHTS cell viability counter screen (AID 1346979). Further: nearly all actives have a fitted effect of over 35% in size. The gist of the method: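 Following a 5hr settling period, CHO-K1 cells at 1,500 per well received DMSO-dissolved compounds. Cell viability was quantified 16hr later by CellTiter-Fluor fluorescence, measured after 1hr with reagent at 37C.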
The target in experiment [14] is Cytochrome P450 2D6 (Homo sapiens) (UniProt P10635). Briefly: Cytochrome P450 Family 2 Subfamily D Member 6 (CYP2D6) small molecule antagonists: luciferase reporter qHTS assay (AID 1671196). Further: nearly all actives have a fitted effect of over 50% in size. Further: potency means the concentration at half of the fitted maximal effect. On activity change, negative = inhibition: series mostly up to about 120 µM. The gist of the method: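 Inhibition of CYP2D6 was gauged by loss of luminescence, since light produced tracks the luciferin generated from a proluciferin substrate. A 10 min room-temperature preincubation preceded 1 h NADPH-supported turnover.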
(Reporter assays use an easily measured gene product as a stand-in for the process of interest.)

A short description of experiment [15]: qHTS assay to identify small molecule antagonists of the TGF-beta/Smad signaling pathway - cell viability counter screen (AID 1346824). Further: nearly all actives have a fitted effect of over 50% in size. Summed up: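 SBE-bla HEK 293T cells were plated overnight at 37 C, then given compounds in DMSO plus TGF-beta1 (added as 0.25 ng/mL solution) for 5 hr. After the bla read, CellTiter-Glo was added to the same wells and luminescence read after 30 min at room temperature.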

Experiment [16] is described as follows: Caspase-3/7 induction in HepG2 cells by small molecules, qHTS assay (AID 1346978). Further: nearly all actives have a fitted effect of over 15% in size. Summed up:
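Wild-type HepG2 cells (2,000/well) were settled 5 h at 37 C, 5% CO2, then exposed to compounds in DMSO for 17 h. Caspase-3/7 activity was read by luminescence 30 min after adding Caspase-Glo 3/7 reagent at room temperature.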

For experiment [17], the target named is Nuclear receptor subfamily 1 group I member 2 (Rattus norvegicus) (UniProt Q9R1A7). Briefly: Rat pregnane X receptor (rPXR) activation by small molecules, qHTS assay (AID 1346983). Further: nearly all actives have a fitted effect of over 20% in size. To be noted: rPXR luciferase reporter cells, One-Glo luminescence, 24 h; max activation: stronger effect = higher value. Summed up:
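Cell-based rPXR luciferase reporter assay, 2,000 cells per well, rested 5hr at 37 C before compound addition in DMSO, then 24 hr at 37 C. One-Glo reagent was added and luminescence read after 30 min at room temperature.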

Experiment [18] deals with Nuclear receptor subfamily 1 group I member 2 (Homo sapiens) (UniProt O75469). In words: CYP3A4 induction through human pregnane X receptor (PXR) by small molecules, qHTS assay (AID 1346984). Further: nearly all actives have a fitted effect of over 40% in size. Further: potency means the concentration at half of the fitted maximal effect. The gist of the method:
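DPX-2 reporter cells; 24h cpd, 37C; Luciferin-IPA 3uM final x3h; One-Glo 30 min RT; lumi read.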

The target of experiment [19] is Cytochrome P450 2C19 (Homo sapiens) (UniProt P33261). Briefly: Cytochrome P450 Family 2 Subfamily C Member 19 (CYP2C19) small molecule antagonists: luciferase reporter qHTS assay (AID 1671197). Further: series mostly up to about 120 µM; nearly all actives have a fitted effect of over 65% in size. The gist of the method:
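CYP2C19 P450-Glo, 1536-well qHTS. Cpd + enzyme/proluciferin substrate 10 min RT; + NADPH regen, 37C 1 h; stop with luciferin detection reagent, 20 min RT, luminescence (RLU). Pos ctrl ketoconazole.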

Values without a mark were called inactive. Inconclusive results are not listed. The source made the active and inactive calls. Unless noted, the call rests on the fitted dose curve; in most records, active means well fitted curve in the direction sought with a large enough effect in the repeat runs; inconclusive means weak or mixed curves; inactive means no such curve, though single readings can be large; an effect the other way counts as inactive or inconclusive.
On the % scale 0 is the no-effect control and ±100 the full control effect.

Sequence of Cytochrome P450 2D6 (Homo sapiens) (P10635 whole entry, looked up): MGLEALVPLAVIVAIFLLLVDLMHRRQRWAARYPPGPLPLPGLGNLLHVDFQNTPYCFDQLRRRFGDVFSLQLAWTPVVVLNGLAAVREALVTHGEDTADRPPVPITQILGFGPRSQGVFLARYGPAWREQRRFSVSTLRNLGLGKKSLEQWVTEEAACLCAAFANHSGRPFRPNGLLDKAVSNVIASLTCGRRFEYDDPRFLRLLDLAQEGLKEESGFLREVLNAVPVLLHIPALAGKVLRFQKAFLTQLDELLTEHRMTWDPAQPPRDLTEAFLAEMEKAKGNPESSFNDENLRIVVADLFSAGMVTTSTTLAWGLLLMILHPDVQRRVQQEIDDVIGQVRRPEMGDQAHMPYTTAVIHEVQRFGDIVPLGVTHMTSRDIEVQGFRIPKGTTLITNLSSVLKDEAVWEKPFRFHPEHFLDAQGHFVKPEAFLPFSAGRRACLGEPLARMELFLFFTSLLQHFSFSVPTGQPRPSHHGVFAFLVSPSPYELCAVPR
Sequence of Progesterone receptor (Homo sapiens) (P06401 whole entry, looked up): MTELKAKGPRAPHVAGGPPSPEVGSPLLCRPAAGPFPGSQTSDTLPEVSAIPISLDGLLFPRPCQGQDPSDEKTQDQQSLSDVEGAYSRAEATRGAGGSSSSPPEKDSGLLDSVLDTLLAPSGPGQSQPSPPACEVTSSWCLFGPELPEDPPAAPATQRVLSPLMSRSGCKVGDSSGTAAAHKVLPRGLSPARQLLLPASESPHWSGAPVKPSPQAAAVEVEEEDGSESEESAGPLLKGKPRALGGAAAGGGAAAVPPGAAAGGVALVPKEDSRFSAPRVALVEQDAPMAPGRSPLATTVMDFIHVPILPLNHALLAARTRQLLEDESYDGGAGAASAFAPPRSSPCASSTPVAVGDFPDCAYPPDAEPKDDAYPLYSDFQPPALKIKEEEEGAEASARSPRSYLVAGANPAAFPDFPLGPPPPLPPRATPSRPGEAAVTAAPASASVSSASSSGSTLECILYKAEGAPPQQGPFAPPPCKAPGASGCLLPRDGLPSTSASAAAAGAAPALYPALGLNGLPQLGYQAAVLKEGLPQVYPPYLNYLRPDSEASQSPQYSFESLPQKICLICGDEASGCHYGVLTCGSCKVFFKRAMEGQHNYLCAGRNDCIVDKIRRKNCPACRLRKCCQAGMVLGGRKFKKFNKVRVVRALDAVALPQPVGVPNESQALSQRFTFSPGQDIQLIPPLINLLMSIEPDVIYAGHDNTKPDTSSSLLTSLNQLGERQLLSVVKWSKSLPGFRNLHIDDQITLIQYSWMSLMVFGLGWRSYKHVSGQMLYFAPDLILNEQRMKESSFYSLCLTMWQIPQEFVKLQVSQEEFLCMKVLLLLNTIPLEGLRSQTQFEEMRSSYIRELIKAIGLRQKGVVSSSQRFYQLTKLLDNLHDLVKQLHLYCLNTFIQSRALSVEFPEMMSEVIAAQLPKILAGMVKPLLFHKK
Sequence of Cytochrome P450 2C19 (Homo sapiens) (P33261 whole entry, looked up): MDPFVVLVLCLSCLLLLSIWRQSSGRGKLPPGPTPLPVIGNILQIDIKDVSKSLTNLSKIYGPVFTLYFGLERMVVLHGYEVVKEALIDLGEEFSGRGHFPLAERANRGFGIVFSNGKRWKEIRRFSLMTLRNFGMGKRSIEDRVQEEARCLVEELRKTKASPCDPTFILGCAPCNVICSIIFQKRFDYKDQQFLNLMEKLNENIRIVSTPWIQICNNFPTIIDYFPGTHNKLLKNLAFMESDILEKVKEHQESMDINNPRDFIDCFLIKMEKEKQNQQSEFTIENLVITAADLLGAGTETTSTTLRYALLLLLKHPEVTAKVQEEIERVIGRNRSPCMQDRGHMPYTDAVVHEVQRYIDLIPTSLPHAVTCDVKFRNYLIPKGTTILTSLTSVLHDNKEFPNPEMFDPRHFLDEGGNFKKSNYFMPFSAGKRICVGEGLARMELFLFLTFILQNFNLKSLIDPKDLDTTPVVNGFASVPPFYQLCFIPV
Sequence of Nuclear receptor subfamily 1 group I member 2 (Homo sapiens) (O75469 whole entry, looked up): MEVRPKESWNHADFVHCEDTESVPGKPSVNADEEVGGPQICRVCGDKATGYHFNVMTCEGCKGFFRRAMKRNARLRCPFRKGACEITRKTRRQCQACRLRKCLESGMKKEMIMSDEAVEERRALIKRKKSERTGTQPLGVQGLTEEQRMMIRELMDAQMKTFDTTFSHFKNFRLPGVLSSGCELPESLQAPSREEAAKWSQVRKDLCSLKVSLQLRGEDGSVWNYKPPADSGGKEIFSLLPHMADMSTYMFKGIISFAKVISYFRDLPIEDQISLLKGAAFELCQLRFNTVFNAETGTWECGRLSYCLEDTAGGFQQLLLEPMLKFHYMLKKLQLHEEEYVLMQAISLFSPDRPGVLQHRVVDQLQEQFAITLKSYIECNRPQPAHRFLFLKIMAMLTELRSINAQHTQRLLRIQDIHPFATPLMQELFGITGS
Sequence of Thyrotropin-releasing hormone receptor (Homo sapiens) (P34981 whole entry, looked up): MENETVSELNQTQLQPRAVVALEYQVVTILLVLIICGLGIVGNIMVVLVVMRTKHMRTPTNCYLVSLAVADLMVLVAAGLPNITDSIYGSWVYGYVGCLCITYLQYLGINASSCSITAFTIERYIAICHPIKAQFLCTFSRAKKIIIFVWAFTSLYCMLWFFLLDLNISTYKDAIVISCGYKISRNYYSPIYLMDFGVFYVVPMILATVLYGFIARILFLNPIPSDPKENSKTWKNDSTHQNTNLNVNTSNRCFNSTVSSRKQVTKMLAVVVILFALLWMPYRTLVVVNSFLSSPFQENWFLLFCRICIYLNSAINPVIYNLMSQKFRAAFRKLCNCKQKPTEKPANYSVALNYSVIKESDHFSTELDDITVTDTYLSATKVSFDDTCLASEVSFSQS
Sequence of Nuclear receptor subfamily 1 group I member 2 (Rattus norvegicus) (Q9R1A7 whole entry, looked up): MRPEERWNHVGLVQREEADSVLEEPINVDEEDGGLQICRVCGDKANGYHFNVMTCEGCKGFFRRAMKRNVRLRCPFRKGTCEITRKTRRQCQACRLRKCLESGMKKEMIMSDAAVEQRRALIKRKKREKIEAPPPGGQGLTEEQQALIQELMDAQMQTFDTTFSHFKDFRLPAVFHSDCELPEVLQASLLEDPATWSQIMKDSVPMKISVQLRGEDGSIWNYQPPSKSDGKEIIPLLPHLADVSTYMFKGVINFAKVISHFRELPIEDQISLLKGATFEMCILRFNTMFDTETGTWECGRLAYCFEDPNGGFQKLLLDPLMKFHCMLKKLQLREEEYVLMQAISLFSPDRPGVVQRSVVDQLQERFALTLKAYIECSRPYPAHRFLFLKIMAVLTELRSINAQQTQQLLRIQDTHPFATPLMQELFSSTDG

Turning to `CN1CCN(C2=Nc3cc(Cl)ccc3Nc3ccccc32)CC1`, the molecule was called inactive in experiment [1], in experiment [6] and in experiment [7]. In addition, the Potency in [2], in [9] and in [11] was 23.7 µM (active) throughout. In addition, the Potency entry in experiment [3], in experiment [4], in experiment [5], in experiment [8], in experiment [10] and in experiment [12] was “inactive” each time.

As to `C1CCC2OC2C1` (stereo not drawn), the outcome in experiment [1], in experiment [6] and in experiment [7] was inactive. The Potency result in [2], in experiment [3], in [4], in experiment [5], in experiment [8] and in experiment [9] was “inactive” in each case. Further, the Potency entry in [13], in experiment [10], in experiment [11], in [12] and in experiment [14] was “inactive” in each case.

`O=C(CCN1CCN2CCCC2C1)N1c2ccccc2Sc2ccc(Cl)cc21` (stereo not drawn): the results for the activation in experiment [1] and in experiment [6] were -2.53% [at 19 µM] and -2.07% [at 15.8 µM], respectively. Further, the activity change, negative = inhibition in experiment [2] was -10.4% [at 18.9 µM]; in experiment [19] it was -4.46% [at 23.6 µM]. Besides, the activity change, negative = cytotoxicity was -27.7% [at 18.9 µM] in experiment [3], -27.9% [at 19 µM] in experiment [4], -3.72% [at 15.8 µM] in experiment [5] and -16.9% [at 19 µM] in [13]. Further, the viability change, negative = cytotoxic in experiment [15] is 0.3% [at 15.8 µM]. Besides, the caspase activation in experiment [16] is 1.09% [at 19 µM]. Further, the caspase-3/7 activation in experiment [10] is 0.894% [at 19 µM]. The max activation in experiment [17] was 3.92%. Also, the Potency in experiment [18] was 12.6 µM (active); in [14] it was 6.74 µM (active).

Regarding `CCN(CC)CCOC(=O)C1(c2ccccc2)CCCC1`, the call in experiment [1], in experiment [6], in experiment [7] and in experiment [16] was inactive. Moreover, the Potency entry in experiment [2], in experiment [3], in experiment [4], in experiment [5], in [8] and in [13] was “inactive” in each case. The Potency result in [10], in experiment [11] and in [18] was “inactive” throughout. In addition, the max activation in [17] is 1.06%. In addition, the Potency in experiment [14] was 1.38 µM (active).

As for `CCCCCCCCCC=O`, the call in experiment [1] and in experiment [7] was inactive. Besides, the Potency entry in experiment [2], in experiment [3], in experiment [4], in [15], in experiment [5] and in [8] was “inactive” in each case. The Potency entry in experiment [10], in experiment [12], in experiment [14] and in experiment [19] was “inactive” each time.

Take `CCOC(=O)C1=NN(c2ccccc2)C(=O)C1`: the result in experiment [1], in experiment [6], in experiment [7] and in [16] was inactive. Besides, the Potency entry in [2], in [3], in experiment [4], in [5], in experiment [8] and in experiment [9] was “inactive” in each case. The Potency result in [13], in [10], in experiment [11], in experiment [14] and in experiment [19] was “inactive” in each case.

For `CC1CCc2cc(F)cc3c(=O)c(C(=O)O)cn1c23` (stereo not drawn), the result in experiment [1] and in experiment [16] was inactive. The Potency entry in experiment [2], in experiment [3], in experiment [4], in experiment [15], in [9] and in experiment [13] was “inactive” throughout. The Potency result in experiment [10], in experiment [11] and in experiment [14] was “inactive” each time.
